# From PubChem BioAssay
# Several values for one entry are separate records, joined by “and”; a condition that tells them apart may be missing. Identical values can stand only once. Results filed as inconclusive are left out. Activity calls are given as the source filed them.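 Rule for the calls, unless noted: active = normalized viability below 100% at a tested concentration; inactive = the rest.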
# Experiments:
# [1] = P. berghei load reduction in hepatocytes – cell-based, HepG2, luciferase luminescence, HepG2 viability, primary screen (AID 624349; in the data active = parasite load remaining mostly below about 12%, no sharp cut-off; inactive = mostly above about 10%;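 note: 100% = mean of DMSO negative control wells on the same plate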); settings: P. berghei liver stage in HepG2, luciferase luminescence, concentration not given here; parasite load remaining: stronger effect = lower value; viability: measured here: HepG2 viability without parasites
# [2] = viability loss with induced miR-34 in A549 – imaging, A549 dox-inducible miR-34, nuclei and caspase counts, primary screen (AID 1347080;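 active = compounds whose cell count with miR-34 switched on is under 0.7 times the count with it off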); settings: A549 miR-34 inducible, Hoechst nuclei count, 48 h
# [3] = chitosan synthesis blockers in C. neoformans – flow cytometry, Cibacron Brilliant Red staining (AID 1347148; call rule not given here;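 note: compound exposure lasted three days at 37 degrees C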); settings: Cryptococcus neoformans chitosan, stronger effect = lower value; at 10 µM unless noted
# [4] = compounds altering viability of human ES cells (AID 493140; call rule not given here;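 note: cells exposed to compounds for four days before counting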); settings: human embryonic stem cell survival screen; stronger effect = higher value
# [5] = target: ATP-dependent translocase ABCB1 (Homo sapiens) (UniProt P08183); experiment: P-glycoprotein substrate transport blockade – cell-based (AID 377; in the data active = fluorescence slope change above about 50%); settings: MDR1-expressing cells, fluorescent substrate accumulation slope; stronger effect = higher value; concentration not given here
# [6] = MELAS cybrid and Rieske KO viability enhancers – cell-based, MELAS cybrids, Rieske KO mouse fibroblasts, CellTiter-Glo, primary screen (AID 1508586;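 active = mean z-score across replicates of 1.96 or higher in either the MELAS or the Rieske mutant cell line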;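 note: z relative to plate mean and SD of compound and empty wells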); settings: low glucose
# [7] = drug combination growth inhibition, ovarian cancer – cell-based, oncology-focused library, rucaparib conditional, profiling panel (AID 1508598); settings: patient-derived ovarian cancer cells, CellTiter-Glo viability, 144 h, stronger effect = lower value
# [8] = stronger effect = lower value, cell number ratio, induced over uninduced
# [9] = measured here: relative caspase fold change +Dox/-Dox
# [10] = measured here: total cells with miR-34 induction, stronger effect = lower value
# [11] = measured here: total cells without miR-34 induction
# [12] = MELAS cybrid survival, CellTiter-Glo 48 h, stronger effect = higher value
# [13] = Rieske KO mouse fibroblast survival, CellTiter-Glo 72 h
# Sequence of ATP-dependent translocase ABCB1 (Homo sapiens) (P08183 whole entry, looked up): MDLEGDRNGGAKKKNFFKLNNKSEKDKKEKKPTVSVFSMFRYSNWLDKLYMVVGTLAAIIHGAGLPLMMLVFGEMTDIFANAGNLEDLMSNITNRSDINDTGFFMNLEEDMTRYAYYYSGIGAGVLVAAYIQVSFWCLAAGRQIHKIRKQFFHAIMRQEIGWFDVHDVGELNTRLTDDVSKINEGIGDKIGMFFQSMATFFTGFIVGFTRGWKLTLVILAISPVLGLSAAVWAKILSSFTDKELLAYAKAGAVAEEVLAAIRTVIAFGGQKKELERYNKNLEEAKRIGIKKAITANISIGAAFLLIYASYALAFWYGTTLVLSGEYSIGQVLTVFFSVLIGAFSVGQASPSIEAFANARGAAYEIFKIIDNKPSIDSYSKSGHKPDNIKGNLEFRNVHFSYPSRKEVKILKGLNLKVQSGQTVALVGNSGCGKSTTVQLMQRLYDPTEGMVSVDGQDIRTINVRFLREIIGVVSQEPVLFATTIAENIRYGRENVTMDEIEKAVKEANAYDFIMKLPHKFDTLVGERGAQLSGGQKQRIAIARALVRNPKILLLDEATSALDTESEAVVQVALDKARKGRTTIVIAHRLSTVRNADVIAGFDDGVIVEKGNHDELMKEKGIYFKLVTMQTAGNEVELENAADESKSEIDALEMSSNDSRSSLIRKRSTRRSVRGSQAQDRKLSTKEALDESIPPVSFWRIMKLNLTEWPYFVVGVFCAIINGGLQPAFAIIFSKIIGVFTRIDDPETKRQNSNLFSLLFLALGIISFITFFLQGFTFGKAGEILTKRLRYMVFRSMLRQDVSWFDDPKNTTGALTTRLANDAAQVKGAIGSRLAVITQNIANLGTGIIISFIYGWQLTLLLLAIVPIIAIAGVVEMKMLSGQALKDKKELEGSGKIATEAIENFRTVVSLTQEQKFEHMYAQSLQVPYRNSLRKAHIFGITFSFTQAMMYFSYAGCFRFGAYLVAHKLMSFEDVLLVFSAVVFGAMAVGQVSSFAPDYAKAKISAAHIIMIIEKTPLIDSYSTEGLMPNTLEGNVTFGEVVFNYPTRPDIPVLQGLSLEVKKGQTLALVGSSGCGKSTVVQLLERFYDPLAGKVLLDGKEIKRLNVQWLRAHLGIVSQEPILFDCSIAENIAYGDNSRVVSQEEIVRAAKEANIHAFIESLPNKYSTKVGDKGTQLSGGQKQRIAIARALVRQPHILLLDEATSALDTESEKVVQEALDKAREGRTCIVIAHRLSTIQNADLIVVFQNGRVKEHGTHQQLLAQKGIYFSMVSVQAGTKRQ
smiles,measurement,setting,value
CO[C@H]1C=C2CCN(C)[C@H]2C2c3cc4c(cc3C(=O)O[C@@H]21)OCO4 (some centres not stated),parasite load remaining,[1],64.2% (inactive)
same,viability,[1],100%
same,fold change,[2]; [8],0.936 (inactive)
same,fold change,[2]; [9],0.836
same,cell count,[2]; [10],9140
same,cell count,[2]; [11],9770
C[C@H]1O[C@@H](OC2CC[C@]3(C=O)[C@H]4CC[C@]5(C)[C@@H](C6=CC(=O)OC6)CC[C@]5(O)[C@@H]4CC[C@]3(O)C2)C[C@H](O)[C@@H]1O (some centres not stated),parasite load remaining,[1],0.83% (inactive)
same,viability,[1],69.5%
same,fold change,[2]; [8],0.718 (inactive)
same,fold change,[2]; [9],1.73
same,cell count,[2]; [10],1040
same,cell count,[2]; [11],1440
c1cncc([C@H]2CCCCN2)c1,parasite load remaining,[1],92.6% (inactive)
same,viability,[1],99.3%
same,fold change,[2]; [8],0.89 (inactive)
same,fold change,[2]; [9],1.12
same,cell count,[2]; [10],8860
same,cell count,[2]; [11],9960
CN(C)[C@@H]1C(=O)C(C(N)=O)=C(O)[C@@]2(O)C(=O)C3=C(O)c4c(O)ccc(Cl)c4[C@@](C)(O)C3C[C@@H]12 (some centres not stated),parasite load remaining,[1],51% (inactive)
same,viability,[1],46.7%
same,fold change,[2]; [8],0.828 (inactive)
same,fold change,[2]; [9],1.43
same,cell count,[2]; [10],7670
same,cell count,[2]; [11],9260
C=C1[C@@H]2CC[C@H]3[C@]4(C)C[C@H](O[C@H]5O[C@H](CO)[C@@H](OS(=O)(=O)O)[C@H](OS(=O)(=O)O)[C@H]5OC(=O)CC(C)C)C[C@@H](C(=O)O)[C@H]4CC[C@]3(C2)[C@H]1O,parasite load remaining,[1],72.2% (inactive)
same,viability,[1],97.4%
same,fold change,[2]; [8],0.879 (inactive)
same,fold change,[2]; [9],0.935
same,cell count,[2]; [10],8890
same,cell count,[2]; [11],10100
COc1ccc(C(=O)OC2CCC3(C)C4CCC5C6(O)CC(O)C7(O)C(CN8CC(C)CCC8C7(C)O)C6(O)CC53OC24O)cc1OC (configuration not stated),fold fluorescence,[3],11.6 [at 74.2 µM] (inactive)
CC[C@H]1CN2CCC1C[C@H]2[C@H](O)c1ccnc2ccc(OC)cc12 (some centres not stated),survival,[4],6.08 (inactive)
same,parasite load remaining,[1],83.6% (inactive) and 51.6% (inactive)
same,viability,[1],106% and 80.9%
same,fold change,[2]; [8],0.867 (inactive)
same,fold change,[2]; [9],1.17
same,cell count,[2]; [10],8140
same,cell count,[2]; [11],9390
CN1C[C@H](C(=O)N[C@]2(C)C[C@@]3(O)C4CCCN4C(=O)[C@H](Cc4ccccc4)N3C2=O)C=C2c3cccc4[nH]cc(c34)C[C@H]21 (some centres not stated),parasite load remaining,[1],49.1% (inactive)
same,viability,[1],102%
same,fold change,[2]; [8],0.836 (inactive)
same,fold change,[2]; [9],6.73
same,cell count,[2]; [10],10900
same,cell count,[2]; [11],13000
CCN1C[C@]2(COC)C(O)C[C@H](OC)[C@]34C1[C@H]([C@H](OC)[C@H]23)[C@]1(OC(C)=O)[C@H]2[C@@H](OC(=O)c3ccccc3)[C@@](O)(C[C@H]24)[C@@H](OC)[C@@H]1O (some centres not stated),fold fluorescence,[3],4.31 [at 77.4 µM] (inactive)
C[C@@H]1O[C@@H](O[C@@H]2C=C3CCC4C(CC[C@]5(C)[C@@H](c6ccc(=O)oc6)CC[C@]45O)[C@@]3(C)CC2)[C@H](O)[C@H](O)[C@H]1O (some centres not stated),parasite load remaining,[1],0.58% (inactive)
same,viability,[1],13.4%
same,fold change,[2]; [8],1.51 (inactive)
same,fold change,[2]; [9],0.74
same,cell count,[2]; [10],696
same,cell count,[2]; [11],460
CCN1C[C@]2(C)CC[C@H](OC)[C@@]34C1[C@]1(OCO[C@@]15C[C@H](OC)[C@H]1C[C@]3(O)[C@@H]5[C@H]1OC)[C@@H](OC(C)=O)[C@H]24,parasite load remaining,[1],91.7% (inactive)
same,viability,[1],96.9%
same,fold change,[2]; [8],0.951 (inactive)
same,fold change,[2]; [9],0.675
same,cell count,[2]; [10],10000
same,cell count,[2]; [11],10500
CC(=O)O[C@H]1C[C@H](O[C@H]2[C@@H](O)C[C@H](O[C@H]3[C@@H](O)C[C@H](O[C@H]4CC[C@@]5(C)[C@H](CC[C@]6(C)[C@]5(C)C[C@@H](O)[C@]5(C)[C@@H](C7=CC(=O)OC7)CC[C@@]56O)C4)O[C@@H]3C)O[C@@H]2C)O[C@H](C)[C@H]1O[C@@H]1O[C@H](CO)[C@@H](O)[C@H](O)[C@H]1O,parasite load remaining,[1],0.31% (inactive)
same,viability,[1],66.6%
same,fold change,[2]; [8],0.992 (inactive)
same,fold change,[2]; [9],1.14
same,cell count,[2]; [10],808
same,cell count,[2]; [11],815
CCN1C[C@]2(COC)CC[C@H](O)[C@]34C1[C@H](C[C@H]23)[C@@]1(O)C[C@H](OC)[C@H]2C[C@@H]4[C@@H]1[C@H]2OC(C)=O,parasite load remaining,[1],81.9% (inactive)
same,viability,[1],71.5%
same,fold change,[2]; [8],0.961 (inactive)
same,fold change,[2]; [9],0.467
same,cell count,[2]; [10],9850
same,cell count,[2]; [11],10200
CN1[C@@H]2CC(=O)C[C@H]1[C@H](O)C2,parasite load remaining,[1],87.8% (inactive)
same,viability,[1],81.1%
same,fold change,[2]; [8],0.914 (inactive)
same,fold change,[2]; [9],0.592
same,cell count,[2]; [10],8350
same,cell count,[2]; [11],9140
COC1=CC(=O)O[C@@H](/C=C/c2ccccc2)C1,survival,[4],16.6 (inactive)
same,parasite load remaining,[1],26.1% (inactive) and 89.1% (inactive)
same,viability,[1],46.2% and 90.2%
same,fold change,[2]; stronger effect = lower value,0.899 (inactive)
same,fold change,[2]; [9],1.34
same,cell count,[2]; [10],8920
same,cell count,[2]; [11],9920
CN1C(CC(O)c2ccccc2)CCCC1CC(O)c1ccccc1 (configuration not stated),survival,[4],5.42 (inactive)
same,parasite load remaining,[1],93.7% (inactive) and 75.5% (inactive)
same,viability,[1],96.2% and 77.8%
same,fold change,[2]; stronger effect = lower value,0.827 (inactive)
same,fold change,[2]; [9],1.06
same,cell count,[2]; [10],8680
same,cell count,[2]; [11],10500
CC[C@H](C)[C@H]1O[C@]2(C=C[C@@H]1C)C[C@@H]1C[C@@H](C/C=C(\C)C(O[C@H]3C[C@H](OC)C(O[C@H]4C[C@H](OC)[C@@H](O)[C@H](C)O4)[C@H](C)O3)[C@@H](C)/C=C/C=C3\CO[C@@H]4[C@H](O)C(C)=C[C@@H](C(=O)O1)[C@]34O)O2 (some centres not stated),fluorescence slope change,[5],61.5% (active)
same,z-score,[6]; [12],-1.19 (inactive)
same,z-score,[6]; [13],1.52
O[C@@H]1[C@@H]2[C@@H](O)CCCN2C[C@@H]1O,fold fluorescence,[3],5.36 [at 288.7 µM] (inactive)
C/C(=C\c1csc(C)n1)[C@H]1C[C@@H]2O[C@@H]2CCC[C@H](C)[C@H](O)[C@@H](C)C(=O)C(C)(C)[C@H](O)CC(=O)O1,viability,"[7]; at 0.000305 µM, OCI-C5x cells, with rucaparib 10 µM, 100% = cells with rucaparib alone",72.1% (active)
same,viability,"[7]; at 0.000305 µM, OCI-C5x cells, without rucaparib",52.1% (active)
same,viability,"[7]; at 0.000305 µM, OCI-P5x cells, with rucaparib 20 µM, 100% = cells with rucaparib alone",73.7% (active)
same,viability,"[7]; at 0.000305 µM, OCI-P5x cells, without rucaparib",30% (active)
same,viability,"[7]; at 0.00122 µM, OCI-C5x cells, with rucaparib 10 µM, 100% = cells with rucaparib alone",41.4% (active)
same,viability,"[7]; at 0.00122 µM, OCI-C5x cells, without rucaparib",28.8% (active)
same,viability,"[7]; at 0.00122 µM, OCI-P5x cells, with rucaparib 20 µM, 100% = cells with rucaparib alone",57.4% (active)
same,viability,"[7]; at 0.00122 µM, OCI-P5x cells, without rucaparib",15.9% (active)
same,viability,"[7]; at 0.00488 µM, OCI-C5x cells, with rucaparib 10 µM, 100% = cells with rucaparib alone",27.2% (active)
same,viability,"[7]; at 0.00488 µM, OCI-C5x cells, without rucaparib",23.1% (active)
same,viability,"[7]; at 0.00488 µM, OCI-P5x cells, with rucaparib 20 µM, 100% = cells with rucaparib alone",51% (active)
same,viability,"[7]; at 0.00488 µM, OCI-P5x cells, without rucaparib",16.8% (active)
same,viability,"[7]; at 0.0195 µM, OCI-C5x cells, with rucaparib 10 µM, 100% = cells with rucaparib alone",29.1% (active)
same,viability,"[7]; at 0.0195 µM, OCI-C5x cells, without rucaparib",22% (active)
same,viability,"[7]; at 0.0195 µM, OCI-P5x cells, with rucaparib 20 µM, 100% = cells with rucaparib alone",53.1% (active)
same,viability,"[7]; at 0.0195 µM, OCI-P5x cells, without rucaparib",17% (active)
same,viability,"[7]; at 0.0781 µM, OCI-C5x cells, with rucaparib 10 µM, 100% = cells with rucaparib alone",29.4% (active)
same,viability,"[7]; at 0.0781 µM, OCI-C5x cells, without rucaparib",22.1% (active)
same,viability,"[7]; at 0.0781 µM, OCI-P5x cells, with rucaparib 20 µM, 100% = cells with rucaparib alone",57% (active)
same,viability,"[7]; at 0.0781 µM, OCI-P5x cells, without rucaparib",17.9% (active)
same,viability,"[7]; at 0.313 µM, OCI-C5x cells, with rucaparib 10 µM, 100% = cells with rucaparib alone",29.6% (active)
same,viability,"[7]; at 0.313 µM, OCI-C5x cells, without rucaparib",24% (active)
same,viability,"[7]; at 0.313 µM, OCI-P5x cells, with rucaparib 20 µM, 100% = cells with rucaparib alone",46.5% (active)
same,viability,"[7]; at 0.313 µM, OCI-P5x cells, without rucaparib",15.9% (active)
same,viability,"[7]; at 1.25 µM, OCI-C5x cells, with rucaparib 10 µM, 100% = cells with rucaparib alone",25.2% (active)
same,viability,"[7]; at 1.25 µM, OCI-C5x cells, without rucaparib",24.3% (active)
same,viability,"[7]; at 1.25 µM, OCI-P5x cells, with rucaparib 20 µM, 100% = cells with rucaparib alone",46.3% (active)
same,viability,"[7]; at 1.25 µM, OCI-P5x cells, without rucaparib",14.6% (active)
same,viability,"[7]; at 5 µM, OCI-C5x cells, with rucaparib 10 µM, 100% = cells with rucaparib alone",52.3% (active)
same,viability,"[7]; at 5 µM, OCI-C5x cells, without rucaparib",41.6% (active)
same,viability,"[7]; at 5 µM, OCI-P5x cells, with rucaparib 20 µM, 100% = cells with rucaparib alone",43.6% (active)
same,viability,"[7]; at 5 µM, OCI-P5x cells, without rucaparib",17.3% (active)
COCCCOc1ccnc(CS(=O)c2nc3ccccc3[nH]2)c1C (configuration not stated),z-score,[6]; [12],1.01 (inactive)
same,z-score,[6]; [13],0.105
